Structures can show the parent of a compound that is named as a salt.
Columns and labels:
Test in all cases: thermal shift delta Tm vs DMSO control; higher = stronger stabilization (binding)
Settings in all cases: 12.5 µM; protein concentration 2 µM
LOC_OS02G45750-cb003 = test system: LOC_OS02G45750-cb003
Procedure, shortened: (§1)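 Compounds dissolved in DMSO were added to purified rice kinase domain constructs, which had been expressed in E. coli, for differential scanning fluorimetry. Each well held 19.5 μl of 2 μM kinase in 100 mM potassium phosphate pH 7.5, 150 mM NaCl, 10% glycerol and 5 × SYPRO Orange. Fluorescence was followed from 25°C to 95°C at a rate of 0.05°C/s. Shifts in Boltzmann-fitted melting temperature are triplicate means relative to DMSO-only protein.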

LOC_OS02G54510-cb004 = test system: LOC_OS02G54510-cb004
Procedure, shortened: as §1

LOC_OS03G04050-cb001 = test system: LOC_OS03G04050-cb001
Procedure, shortened: as §1

LOC_OS03G12390-cb001 = test system: LOC_OS03G12390-cb001
Procedure, shortened: as §1

LOC_OS03G27990-cb004 = test system: LOC_OS03G27990-cb004
Procedure, shortened: as §1

LOC_OS03G50450-cb001 = test system: LOC_OS03G50450-cb001
Procedure, shortened: as §1

LOC_OS03G50810-cb003 = test system: LOC_OS03G50810-cb003
Procedure, shortened: as §1

LOC_OS04G35114-cb001 = test system: LOC_OS04G35114-cb001
Procedure, shortened: as §1

LOC_OS04G38480-cb003 = test system: T1, LOC_OS04G38480-cb003
T1 sequence (whole entry): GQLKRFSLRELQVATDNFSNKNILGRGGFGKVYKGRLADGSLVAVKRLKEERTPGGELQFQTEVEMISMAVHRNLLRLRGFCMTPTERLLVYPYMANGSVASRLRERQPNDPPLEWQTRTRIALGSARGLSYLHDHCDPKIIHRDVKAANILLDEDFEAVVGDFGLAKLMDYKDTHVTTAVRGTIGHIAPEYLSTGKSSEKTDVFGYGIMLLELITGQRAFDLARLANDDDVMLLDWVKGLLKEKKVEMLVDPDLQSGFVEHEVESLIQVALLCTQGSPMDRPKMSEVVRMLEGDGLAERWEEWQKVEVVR
Procedure, shortened: as §1

LOC_OS04G41100-cb001 = test system: T2, LOC_OS04G41100-cb001
T2 sequence (whole entry): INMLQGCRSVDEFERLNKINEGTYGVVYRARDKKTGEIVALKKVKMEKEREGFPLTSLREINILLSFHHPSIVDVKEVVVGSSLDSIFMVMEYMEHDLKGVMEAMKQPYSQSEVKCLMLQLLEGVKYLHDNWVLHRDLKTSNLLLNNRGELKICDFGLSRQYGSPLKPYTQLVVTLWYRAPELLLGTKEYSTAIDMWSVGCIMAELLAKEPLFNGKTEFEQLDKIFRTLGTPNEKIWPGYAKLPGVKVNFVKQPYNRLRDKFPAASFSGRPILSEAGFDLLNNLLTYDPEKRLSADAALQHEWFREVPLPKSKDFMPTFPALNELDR
Procedure, shortened: as §1

LOC_OS04G57630-cb004 = test system: LOC_OS04G57630-cb004
Procedure, shortened: as §1

LOC_OS05G07850-cb002 = test system: LOC_OS05G07850-cb002
Procedure, shortened: as §1

LOC_OS05G16824-cb004 = test system: LOC_OS05G16824-cb004
Procedure, shortened: as §1

LOC_OS05G28520-cb001 = test system: LOC_OS05G28520-cb001
Procedure, shortened: as §1

LOC_OS05G30820-cb001 = test system: LOC_OS05G30820-cb001
Procedure, shortened: as §1

LOC_OS05G43570-cb004 = test system: LOC_OS05G43570-cb004
Procedure, shortened: as §1

LOC_OS06G16330-cb003 = test system: LOC_OS06G16330-cb003
Sequence of LOC_OS06G16330-cb003 (as listed by the source): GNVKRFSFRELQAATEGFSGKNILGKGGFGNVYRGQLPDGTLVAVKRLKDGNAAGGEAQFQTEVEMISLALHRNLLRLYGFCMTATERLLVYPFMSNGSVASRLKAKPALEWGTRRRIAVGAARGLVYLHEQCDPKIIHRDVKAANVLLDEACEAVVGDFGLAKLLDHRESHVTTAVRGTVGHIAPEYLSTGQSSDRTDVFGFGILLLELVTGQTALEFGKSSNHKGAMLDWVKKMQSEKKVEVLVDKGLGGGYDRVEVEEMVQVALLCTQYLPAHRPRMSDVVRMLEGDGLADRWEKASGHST
Procedure, shortened: as §1

LOC_OS06G22820-cb001 = test system: T3, LOC_OS06G22820-cb001
T3 sequence (whole entry): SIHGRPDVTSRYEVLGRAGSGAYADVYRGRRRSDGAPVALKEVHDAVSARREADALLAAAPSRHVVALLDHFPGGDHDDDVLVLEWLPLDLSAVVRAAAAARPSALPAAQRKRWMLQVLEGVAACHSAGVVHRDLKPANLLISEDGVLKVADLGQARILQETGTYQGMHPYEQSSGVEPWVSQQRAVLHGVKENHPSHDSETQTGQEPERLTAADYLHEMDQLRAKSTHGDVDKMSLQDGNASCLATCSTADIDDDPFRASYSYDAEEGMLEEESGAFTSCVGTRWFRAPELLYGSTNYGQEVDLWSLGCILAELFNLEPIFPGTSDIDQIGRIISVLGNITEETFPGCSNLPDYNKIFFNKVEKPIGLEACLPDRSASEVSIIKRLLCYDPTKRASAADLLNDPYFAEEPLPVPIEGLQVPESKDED
Procedure, shortened: as §1

LOC_OS07G06570-cb004 = test system: LOC_OS07G06570-cb004
Procedure, shortened: as §1

LOC_OS07G07230-cb001 = test system: LOC_OS07G07230-cb001
Procedure, shortened: as §1

Row | Compound | thermal shift delta Tm (LOC_OS02G45750-cb003) | thermal shift delta Tm (LOC_OS02G54510-cb004) | thermal shift delta Tm (LOC_OS03G04050-cb001) | thermal shift delta Tm (LOC_OS03G12390-cb001) | thermal shift delta Tm (LOC_OS03G27990-cb004) | thermal shift delta Tm (LOC_OS03G50450-cb001) | thermal shift delta Tm (LOC_OS03G50810-cb003) | thermal shift delta Tm (LOC_OS04G35114-cb001) | thermal shift delta Tm (LOC_OS04G38480-cb003) | thermal shift delta Tm (LOC_OS04G41100-cb001) | thermal shift delta Tm (LOC_OS04G57630-cb004) | thermal shift delta Tm (LOC_OS05G07850-cb002) | thermal shift delta Tm (LOC_OS05G16824-cb004) | thermal shift delta Tm (LOC_OS05G28520-cb001) | thermal shift delta Tm (LOC_OS05G30820-cb001) | thermal shift delta Tm (LOC_OS05G43570-cb004) | thermal shift delta Tm (LOC_OS06G16330-cb003) | thermal shift delta Tm (LOC_OS06G22820-cb001) | thermal shift delta Tm (LOC_OS07G06570-cb004) | thermal shift delta Tm (LOC_OS07G07230-cb001)
1 | N#Cc1ccc2ncnc(NCCc3ccccc3)c2c1 [Senexin A] | 1.15 °C | 0.03 °C | 0.34 °C | 1.84 °C | 0.37 °C | 0.68 °C | 0.83 °C | 1.3 °C | 1.69 °C | 0.25 °C | 0.34 °C | 4.61 °C | 4.32 °C | 0.11 °C | 0.16 °C | 0.23 °C | 2.48 °C | 0.4 °C | 1.46 °C | 0.54 °C
2 | Nc1ncccc1-c1nc2ccc(-c3ccccc3)nc2n1-c1ccc(C2(N)CCC2)cc1 [Miransertib (ARQ 092) HCl] | 0.57 °C | -0.18 °C | 0.2 °C | -0.09 °C | 0.04 °C | 0.49 °C | -0.05 °C | 0.38 °C | 0.6 °C | 0.18 °C | -0.29 °C | 1.08 °C | -5.68 °C | -0.2 °C | 0.04 °C | 0.09 °C | -0.91 °C | 0.24 °C | 1.32 °C | 0.36 °C
3 | O=C(Nc1ccccc1C(=O)NC1CCCCNC1=O)c1cc2ccccc2s1 (stereo not given) | 0.67 °C | 0.07 °C | 0.19 °C | -0.24 °C | 0.15 °C | 0.22 °C | 0.43 °C | 0.94 °C | 1.47 °C | 0.17 °C | 0.09 °C | 0.55 °C | -1.58 °C | 0.54 °C | 0.1 °C | 0.18 °C | -0.39 °C | 0.25 °C | 1.21 °C | 0.41 °C
4 | O=C(O)CCC(=O)Nc1ccc(Br)cn1 [Bikinin] | 0.64 °C | 0.11 °C | 0.3 °C | 0.13 °C | 0.19 °C | 0.33 °C | 0.43 °C | 0.74 °C | 1.47 °C | 0.42 °C | 0.15 °C | 0.5 °C | 0.58 °C | 0.89 °C | 0.45 °C | 0.76 °C | 0.72 °C | 0.48 °C | 0.42 °C | -0.18 °C
5 | O=c1c(-c2ccc(O)cc2)coc2cc(O)cc(O)c12 [Genistein] | -0.47 °C | -0.37 °C | -0.01 °C | 1.8 °C | 0.92 °C | 0.14 °C | 0.36 °C | -1.3 °C | -1.76 °C | -0.75 °C | -1.09 °C | 5.31 °C | -0.94 °C | -0.31 °C | 0.78 °C | 0.36 °C | 0.87 °C | 0.81 °C | -0.45 °C | 0.02 °C
6 | Cn1cc(-c2ccc3ncc(Cc4ccc5ncccc5c4)n3n2)cn1 | 0.5 °C | 0.06 °C | 0.32 °C | -0.22 °C | 0.07 °C | 0.05 °C | 0.44 °C | 2.6 °C | 1.45 °C | 0.07 °C | 1.12 °C | 5.01 °C | -1.27 °C | 0.45 °C | 0.48 °C | 0.16 °C | 2.64 °C | 0.5 °C | 0.78 °C | 0.13 °C
7 | COc1ccc2c(c1)[C@]1(C[C@H]1c1ccc3c(/C=C/c4ccc(CN5C[C@@H](C)O[C@@H](C)C5)cc4)n[nH]c3c1)C(=O)N2 | 9.37 °C | -0.19 °C | 0.73 °C | 0.7 °C | 0.36 °C | 0.66 °C | 4.68 °C | 4.47 °C | 4.28 °C | 0.19 °C | 7.27 °C | 12.3 °C | 9.09 °C | 0.02 °C | -0.63 °C | 0.5 °C | 11.6 °C | 0.46 °C | 0.63 °C | -0.28 °C
8 | COC(=O)c1ccc2c(c1)NC(=O)/C2=C(\Nc1ccc(N(C)C(=O)CN2CCN(C)CC2)cc1)c1ccccc1 [Nintedanib (BIBF 1120)] | 2.59 °C | 0.74 °C | 0.2 °C | 2.83 °C | 1.25 °C | 0.03 °C | 2.2 °C | 6.69 °C | 0.23 °C | 0.7 °C | 1.08 °C | 1.57 °C | 9.2 °C | 0.54 °C | 0.35 °C | 0.43 °C | 0.71 °C | 0.4 °C | 0.96 °C | 0.42 °C
9 | Oc1c2ccccc2c2c3c(cccc13)N=N2 | 8.26 °C | 0.51 °C | 0.73 °C | 5.6 °C | 3.39 °C | 2.66 °C | 2.79 °C | 6.42 °C | 2.04 °C | 1.69 °C | 2.27 °C | 9.83 °C | 9.67 °C | 0.7 °C | 1.62 °C | 1 °C | 5.84 °C | 0.87 °C | 1.14 °C | -0.13 °C
10 | CCn1c(N)c(C(=O)NC)c(=O)c2ccc(C#CC(C)(O)COC)nc21 (stereo not given) | 1.5 °C | -0.18 °C | 0.43 °C | 1.63 °C | 0.43 °C | 0.79 °C | 0.85 °C | 1.56 °C | 0.68 °C | 0.29 °C | 0.45 °C | 5.21 °C | 3.79 °C | 0.37 °C | 0.73 °C | 0.13 °C | 0.51 °C | 0.3 °C | 1.2 °C | -0.09 °C
11 | c1nc2c(NC3CCCCC3)nc(Nc3ccc(N4CCOCC4)cc3)nc2[nH]1 [Reversine] | 8.28 °C | 4.92 °C | 0.32 °C | 9.58 °C | 5.33 °C | 9.57 °C | 5.17 °C | 6.36 °C | 3.21 °C | 0.65 °C | 3.78 °C | 12 °C | 11.7 °C | 0.53 °C | 4.07 °C | 1.11 °C | 8.57 °C | 0.3 °C | 1.48 °C | 1.02 °C
12 | CNS(=O)(=O)Nc1nccc(Cc2c(C)c3ccc(Oc4ncccn4)cc3oc2=O)c1F | 0.52 °C | -0.03 °C | 0.37 °C | 0.7 °C | 0.15 °C | 0.4 °C | 0.57 °C | -0.07 °C | 0.35 °C | 0.2 °C | 0.3 °C | 0.16 °C | -1.72 °C | 0.32 °C | 0.47 °C | 0.49 °C | 0.47 °C | 0.62 °C | 1.63 °C | 0.51 °C
13 | COCCNCc1ccc(-c2cc3nccc(Oc4ccc(NC(=O)C5(C(=O)Nc6ccc(F)cc6)CC5)cc4F)c3s2)nc1 [Sitravatinib (MGCD516)] | 6.42 °C | 1.08 °C | 0.75 °C | 0.75 °C | 1.06 °C | 0.57 °C | 3.13 °C | 6.52 °C | 3.71 °C | 3.13 °C | 7.89 °C | 14.5 °C | 10.7 °C | 7.64 °C | 0.29 °C | 0.73 °C | 9.07 °C | 0.6 °C | 0.67 °C | -0.46 °C

From the supplement of paper PMC9694430
